From PubChem BioAssay
Sampled rows, rich in hits. Any-hit rate of the full collection: about 2.4%.
ANO1 block: mouse TMEM16A channel inhibition, primary screen; HEK293 TMEM16A/YFP iodide influx fluorescence, ionomycin; normalized B-score (activity score, 25-100; higher = stronger inhibition) at 10 µM; 310,000 tested, 1.2% active; AID 588511;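 active means ratio plate-corrected score three or more library SD toward inhibition, starting fluorescence score within five deviations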;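 further: score derived from kinetic fluorescence span divided by baseline fluorescence per well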
TMEM16A act: activators or potentiators of mouse TMEM16A chloride channel. 340,000 tested, 0.3% active. HEK293 TMEM16A/YFP-H148Q/I152L, iodide quench fluorescence; active compounds read low. Q8BHY3. B-score at 10 µM;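 active means fluorescence-ratio B-score plate-corrected deviation score at least 3 library SD below zero, with starting fluorescence score within 5 deviations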;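 further: channel opened by trigger with iodide after compound preincubation; score built on the fluorescence ratio of max minus min over baseline; more negative score means more quench and so TMEM16A activation or potentiation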
NOD2 RIPK2 PPI: blocks binding of human NOD2 to RIPK2 | O43353 | CHO BLA complementation NOD2-RIPK2, CCF4 ratio | inhibition, % at 4.98 µM | 360,000 tested, 0.38% active; in the data active means inhibition above about 21%;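 further: 0% = vehicle only and 100% = reference blocker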
TLR9-MyD88 block: blocks human TLR9 binding to MyD88 | inhibition, % at 4.98 µM | CHO BLA complementation TLR9-MyD88, CCF4 FRET ratio | AID 504734 | 340,000 tested, 0.21% active;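 active means inhibition above the mean over all tested compounds plus 3 SD, cut at about 21% in these data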;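 further: 0% = DMSO only wells and 100% = clavulanate BLA inhibitor control wells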
m5-HT2A agonist: activates the mouse 5-HT2A serotonin receptor; AID 624169; 360,000 tested, 0.66% active; activation, % at 7.6 µM; CHO-K1 mHTR2A beta-arrestin complementation, luminescence; percent of 30 µM serotonin response;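 active means activation above a run cutoff, the mean activation of all tested compounds plus 3 SD, cut at about 14% in these data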;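 further: 0% = plate median of compound wells and 100% = 30 µM serotonin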
TLR4 MyD88 comp: inhibitors of human TLR4-MyD88 binding; 200,000 tested, 0.18% active; AID 861; inhibition, % at 8.4 µM; O00206+Q99836; HeLa CL3-4 TLR4/MyD88 BLA complementation, FRET ratio; in the data active means inhibition above about 25%;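 further: 0% = vehicle and 100% = reference inhibitor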
MOR ag counter: OPRM1 agonism in mouse HTR2A counterscreen; shares compounds with m5-HT2A agonist; U2OS OPRM1 beta-arrestin PathHunter, luminescence; DMSO 0%, DAMGO 9.3 µM 100%; activation, % at 9.3 µM; 2,300 tested, 5.3% active;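 active means mean activation above the mean of DMSO-only wells plus 3 SD, cut at about 0.5% in these data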
Target sequence (P35372 whole entry, looked up): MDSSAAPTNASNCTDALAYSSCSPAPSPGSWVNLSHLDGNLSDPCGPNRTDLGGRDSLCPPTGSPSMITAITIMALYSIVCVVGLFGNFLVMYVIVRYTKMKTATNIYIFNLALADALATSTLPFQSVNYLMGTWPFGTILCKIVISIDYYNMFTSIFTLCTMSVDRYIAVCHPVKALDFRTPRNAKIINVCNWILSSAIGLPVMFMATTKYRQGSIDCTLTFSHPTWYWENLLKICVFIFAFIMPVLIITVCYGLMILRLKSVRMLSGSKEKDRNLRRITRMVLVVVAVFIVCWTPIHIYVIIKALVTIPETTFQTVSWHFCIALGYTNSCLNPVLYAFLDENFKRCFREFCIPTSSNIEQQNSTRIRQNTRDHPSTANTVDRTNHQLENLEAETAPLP
HTR2A ag conf: mouse HTR2A agonism confirmed. shares compounds with m5-HT2A agonist. AID 624381. CHO-K1 PathHunter beta-arrestin recruitment, luminescence; DMSO 0%, 30 µM serotonin 100%. 2,300 tested, 19% active. activation, % at 7.6 µM;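 active means mean activation across triplicates above the hit threshold derived in the original primary screen, cut at about 15% in these data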
Active calls of the source: *; i = inactive; nt = no result given; ! = a repeat was not active.

SMILES	ANO1 block	TMEM16A act	NOD2 RIPK2 PPI	TLR9-MyD88 block	m5-HT2A agonist	TLR4 MyD88 comp	MOR ag counter	HTR2A ag conf
CC(=O)Oc1cccc(N2C(=O)C3C4C=CC(CC4)C3C2=O)c1 (configuration not stated)	i	i	-5	4	8	nt	nt	nt
CCOC(=O)c1ccc2c(c1)NCc1cccc(OC)c1O2	i	i	7	-14	-3	nt	nt	nt
Fc1ccc(NC(=S)Nc2cccnc2)cc1	i	i	1	3	-2	5	nt	nt
COCCNCC(=O)N1CCCCCC1	i	i	-12	-1	17*	10	-1	-2
CC(C)Cc1nnc(NC(=O)c2cc(-c3ccncc3)nc3ccccc23)s1	i	i	4	8	15*	nt	0	5
COc1ccc(OCC(N)=O)cc1	i	i	4	-2	10	4	nt	nt
CC(=O)NCc1ccc2[nH]c(C)cc2c1	i	i	4	6	17*	4	-1	0
COc1cc(C(=S)N2CCOCC2)ccc1OC(=O)c1ccccc1C	i	i	-4	1	1	nt	nt	nt
CSc1nc(Cl)c(Cc2ccc(OC(C)C)cc2)c(N(C)C)n1	i	i	5	-3	-3	-1	nt	nt
CC(C)Cc1cc(C(=O)Nc2ccc(F)cc2F)no1	i	i	0	-1	18*	-12	-1	-3
CCOC(=O)C1(Cc2cccc(Cl)c2)CCCN(C(=O)c2cc(C)n(C)n2)C1 (configuration not stated)	i	i	-18	-5	17*	nt	-1	-2
CCc1cc(=O)oc2c(C)c(O)c(CN3CCCCC3)cc12	i	i	3	-6	22*	8	-1	-2
CCCCNc1c(-c2cccnc2)nc2nc(C)cc(C)n12	nt	nt	-15	nt	20*	nt	-1	-4
COc1ccc2c(C)cc(=O)oc2c1	nt	i	-15	-10	29*	nt	-1	37*
COc1cc(/C=C/[N+](=O)[O-])ccc1OC(=O)c1cc2ccccc2oc1=O	i	i	10	5	-8	nt	nt	nt
C=CCn1c(SCC(=O)NC2CCCCC2)nnc1-c1ccccn1	i	i	-5	-1	14*	nt	-1	-1
c1ccc(COC2CCCN(Cc3nc(Cc4ccccc4)no3)C2)cc1 (configuration not stated)	i	i	-7	1	-3	-11	nt	nt
OCC[C@@H]1C[C@H](O)[C@@H](O)[C@@]2(OCCCc3cc(C(F)(F)F)ccc32)O1	nt	nt	-6	nt	15*	nt	0	7
O=C(COc1ccccc1)NC1CCSC1=O (configuration not stated)	i	i	-2	4	21*	7	-1	-3
COc1ccc(NC(=O)Nc2ccc3c(c2)C(=O)N([C@H](C)CO)C[C@H](C)[C@@H](CN(C)S(=O)(=O)c2ccc(F)cc2)O3)cc1	nt	i	-4	3	18*	nt	-1	-3
CC(=O)Nc1ccc(SCCN2CC[C@@H](O)CCC2=O)cc1	nt	i	8	0	30*	nt	-1	-4
Cc1ccc(NC(=O)Cc2ccccc2Cl)cc1S(=O)(=O)N(C)C	i	i	4	-1	-1	-3	nt	nt
CCn1c(SCC(=O)N2CCOCC2)nc2sc3c(c2c1=O)CCCC3	i	i	-20	-6	-1	-4	nt	nt
CCc1nnc(NS(=O)(=O)c2ccc(NC(=S)NC(=O)/C=C/c3ccccc3)cc2)s1	i	i	4	-4	-3	7	nt	nt
CCOC(=O)c1c(C)c(C(=O)NCc2ccco2)c(C)n1C	i	i	-3	2	1	9	nt	nt
SMILES	ANO1 block	TMEM16A act	NOD2 RIPK2 PPI	TLR9-MyD88 block	m5-HT2A agonist	TLR4 MyD88 comp	MOR ag counter	HTR2A ag conf
C=CCc1ccccc1OCCn1ccnc1	i	i	-13	-16	15*	-3	-1	-5
CN(C)CCN(Cc1ccccc1)C(c1cc2ccccc2o1)c1nnnn1C(C)(C)C (configuration not stated)	nt	nt	-1	nt	-9	nt	nt	nt
C=CCn1c(-c2cccc3ccccc23)n[nH]c1=S	i	i	-3	0	-3	8	nt	nt
COc1ccc(NC(=O)C2CC3C=CC2C3)c([N+](=O)[O-])c1 (configuration not stated)	nt	i	-18	-2	15*	nt	0	1
CC(C)(C)c1ccc(S(=O)(=O)NC(=O)C2(C)CCN2C(=O)C2(c3ccccc3)CC2)cc1 (configuration not stated)	nt	nt	-17	nt	18*	nt	-1	-2
COc1ccccc1NC(=O)Nc1nc(CC(=O)NCc2c(F)cccc2F)cs1	i	i	-7	0	-5	nt	nt	nt
CN(Cc1ccc(Cl)c(Cl)c1)C(=O)C1=CC=CN2CCS(=O)(=O)N=C12	nt	i	-3	-5	8	nt	nt	nt
CC12CC3CC(C)(C1)CC(C(O)CN1CCOCC1)(C3)C2 (configuration not stated)	i	i	-2	9	16*	nt	-1	3
O=c1[nH]c(C2CC2)nc2sc3c(c12)CCCC3	i	i	-5	-3	0	-8	nt	nt
CC1CC(C)CN(CCOc2cccc(Cl)c2Cl)C1 (configuration not stated)	i	i	4	1	30*	5	0	78*
O=C(CSc1ccccc1)NCc1ccco1	i	i	8	7	15*	-8	-1	3
CCOc1cc(C)nc(N2CCC(C(=O)Nc3ccccc3OCC)CC2)n1	i	nt	-10	-11	2	1	nt	nt
CS(=O)(=O)c1ccc2nc(NC(=O)c3ccc(Cl)cc3)sc2c1	i	i	-3	0	18*	nt	0	3
COC(=O)c1cc(NC2c3ccccc3C(=O)N2Cc2ccco2)cc(C(=O)OC)c1 (configuration not stated)	i	i	5	0	3	-6	nt	nt
